# Results as given in PubChem BioAssay (NCATS).
# Records with an inconclusive call do not appear. Activity calls are given as the source filed them. Unless noted, calls follow the shape of the full dose curve.
# Experiments:
# [1] = molecular target: Luciferin 4-monooxygenase (Photinus pyralis) (UniProt P08659); assay: Biochemical firefly luciferase enzyme assay for NPC (AID 624030; active = well fitted curve in the direction sought with a large enough effect; an effect the other way counts as inactive or inconclusive;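 also: purified P. pyralis luciferase at 10 nM with luciferin and ATP substrate; series mostly up to about 59 µM; 0% = DMSO and -100% = full luciferase inhibition by PTC124 control; nearly all actives have a fitted effect of over 70% in size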)
# How it was run: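 Counter-screen for direct inhibition of the luciferase enzyme by approved-drug library compounds, run at 10 nM enzyme in 50 mM Tris acetate (final). Luminescence was read within 5 min of enzyme-buffer addition and normalized to PTC124 versus DMSO (0%).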
# [2] = S16 Schwann cell viability assay (CellTiter-Glo assay) (AID 624031; active = well fitted curve in the direction sought with a large enough effect; an effect the other way counts as inactive or inconclusive;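 also: cellular ATP luminescence as a viability measure; series mostly up to about 58 µM; plate controls were DMSO-treated cells for no effect and cell-free wells for full effect; nearly all actives have a fitted effect of over 70% in size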)
# How it was run: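 Luminescent ATP read-out (CellTiter-Glo) after 24 h compound exposure of native S16 rat Schwann cells at 37 °C. Signals were normalized between cell-free wells and DMSO-treated cells, set as 0% activity.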
# [3] = molecular target: Vitamin D3 receptor (Homo sapiens) (UniProt P11473); assay: qHTS assay for small molecule agonists of vitamin D receptor signaling (AID 588543)
# How it was run: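 Agonist-mode beta-lactamase reporter: HEK293T VDR-UAS-bla cells in charcoal-stripped 2% FBS, compound series 16 h 37 C, CCF4 2 h RT. EC50 from Hill fit, scaled against DMSO and 50 nM calcitriol control.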
# [4] = qHTS assay for small molecule agonists of retinoid X receptor alpha signaling (AID 588544); settings: HEK293T RXRa-UAS-bla, beta-lactamase reporter, 18 h; 530 nm emission
# Source text: (§1) NIH Chemical Genomics Center [NCGC] U.S. Environmental Protection Agency [EPA] National Institutes of Environmental Health Sciences [NIEHS] National Toxicology Program [NTP] NCGC Assay Overview The Retinoid X receptor (RXR), a nuclear hormone receptor is expressed in liver, spleen, placenta, epidermis, central nervous system. These receptors are able to form homo and heterodimers with other nuclear receptors and due to this heterodimerizing ability, RXR functions as master regulators producing diverse physiological effects. Three subtypes of RXR exist; alpha, beta and gamma. Retinoid X receptor alpha (RXR-alpha) has potential roles in metabolic signaling pathways, skin alopecia, dermal cysts, cardiac development, insulin sensitization etc. Therefore screening environmental chemicals on RXR-alpha signaling can be used for the studies focused on such therapeutic applications.
# (§2) NCGC Assay Protocol Summary Using a beta-lactamase reporter-gene under control of Retinoid X receptor--alpha (RXR-alpha) response element, a cell-based assay [GeneBLAzer (RXR-alpha -UAS-bla assay developed by Invitrogen] was used to measure RXR-alpha ligands signaling. GeneBLAzer RXR-alpha -UAS-bla HEK293T cells were used with assay medium containing 2% charcoal-stripped FBS. The assay was performed in clear bottom black Greiner 1536-well plates. 9-cis-retinoic acid was used in the screen as the positive control. Library compounds were measured for their ability to stimulate the reporter gene activity. Compounds were screened in a titration series in 1536-well format. The fluorescence intensity (405 nm excitation, 460/530 nm emission) was measured using an EnVision plate reader. Data was normalized relative to 9-cis-retinoic acid control (500 nM, 100%), and DMSO only wells (basal, 0%). Concentration-response titration points for each compound were fitted to the Hill equation yielding concentrations of half-maximal stimulation (EC50) and maximal response (efficacy) values. qHTS protocol for RXR-alpha beta-lactamase assay in agonist mode [Step] [Parameter] [Value] [Description] 1. Reagent; 6 uL; 2500 cells/well 2. Incubation; 37 C for 4 hrs 3. Compounds; 23 nL; 0.59 nM to 92 uM 4. Controls (9-cis-retinoic acid); 23 nL, - One column with dose response, start 38 uM, 1:3 dilutions in duplicates - Final concentrations of 500 nM and 50 nM in two columns 5. Incubation; 37 C for 18 hrs 6. Detection reagent; 1 uL of CCF4-dye 7. Incubation; RT for 2 hrs 8. Detection; Fluorescence; Envision plate reader
# [5] = molecular target: Retinoic acid receptor RXR-alpha (Homo sapiens) (UniProt P19793); assay: as above
# Source text: as §1, §2
# [6] = molecular target: Thyroid hormone receptor beta (Homo sapiens) (UniProt P10828); assay: qHTS assay for small molecule agonists of thyroid hormone receptor beta signaling (AID 588545)
# How it was run: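 In this cell-based screen, titrated compounds act on HEK 293 cells held in medium with 2% charcoal/dextran FBS, NEAA and pyruvate for 18 hrs at 37 C. Responses are expressed relative to T3 (10 nM) as 100% and basal DMSO as 0%.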
# [7] = qHTS assay for small molecule antagonists of retinoid X receptor alpha signaling (AID 588546; active = well fitted inhibition curve with a large enough effect in the signal ratio, with a control signal flat, not every such curve was filed as active; the % refers to the signal ratio; also: % is scaled to controls: 0 for no effect and ±100 for the full control effect); settings: HEK293T RXRa-UAS-bla, beta-lactamase ratio, antagonist mode; measured here: W530 green channel, cytotoxicity proxy
# How it was run: (§3)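 Beta-lactamase reporter inhibition, read as CCF4 fluorescence ratio (ex 405, em 460/530 nm) after 2 h at RT. HEK293T UAS-bla cells, 2500/well, were stimulated with 9-cis-RA at 500 or 100 nM final alongside test compound for 18 h at 37 C.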
# [8] = molecular target: Retinoic acid receptor RXR-alpha (Homo sapiens) (UniProt P19793); assay: as above; settings: HEK293T RXRa-UAS-bla, beta-lactamase ratio, antagonist mode
# How it was run: as §3
# [9] = molecular target: Thyroid hormone receptor beta (Homo sapiens) (UniProt P10828); assay: qHTS assay for small molecule antagonists of thyroid hormone receptor beta signaling (AID 588547; active = well fitted inhibition curve with a large enough effect in the signal ratio, with a control signal flat, not every such curve was filed as active; the % refers to the signal ratio;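 also: cells stimulated with 0.4 nM T3 agonist during compound exposure; series mostly up to about 77 µM; % is scaled to controls: 0 for no effect and ±100 for the full control effect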); settings: TR-UAS-bla HEK293, beta-lactamase ratio, antagonist mode, 18 h
# How it was run: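 TR-UAS-bla GripTite HEK293 cells in 2% charcoal/dextran FBS medium were preincubated 4 h at 37 C, given compound (0.59 nM to 92 uM) plus 0.4 nM T3 (final) for 18 h, then CCF4 for 2 h at RT; Hill fit gave IC50.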
# [10] = molecular target: Voltage-gated inwardly rectifying potassium channel KCNH2 (Homo sapiens) (UniProt Q12809); assay: qHTS Assay for Small Molecule Inhibitors of the Human hERG Channel Activity (AID 588834; active = well fitted curve in the direction sought with a large enough effect; an effect the other way counts as inactive or inconclusive;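 also: top concentration of the series differs between compounds; % is scaled to controls: 0 for no effect and ±100 for the full control effect; lower thallium flux fluorescence means stronger hERG block; nearly all actives have a fitted effect of over 50% in size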)
# How it was run: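 hERG block measured as reduced thallium-dye (FluxOR) fluorescence after stimulation buffer addition, read over 2 min. Cells were hERG-BacMam-transduced U2OS exposed to compound ~10 min […]; concentration-response fitted with Hill equation for AC50.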
# Sequence of Vitamin D3 receptor (Homo sapiens) (P11473 whole entry, looked up): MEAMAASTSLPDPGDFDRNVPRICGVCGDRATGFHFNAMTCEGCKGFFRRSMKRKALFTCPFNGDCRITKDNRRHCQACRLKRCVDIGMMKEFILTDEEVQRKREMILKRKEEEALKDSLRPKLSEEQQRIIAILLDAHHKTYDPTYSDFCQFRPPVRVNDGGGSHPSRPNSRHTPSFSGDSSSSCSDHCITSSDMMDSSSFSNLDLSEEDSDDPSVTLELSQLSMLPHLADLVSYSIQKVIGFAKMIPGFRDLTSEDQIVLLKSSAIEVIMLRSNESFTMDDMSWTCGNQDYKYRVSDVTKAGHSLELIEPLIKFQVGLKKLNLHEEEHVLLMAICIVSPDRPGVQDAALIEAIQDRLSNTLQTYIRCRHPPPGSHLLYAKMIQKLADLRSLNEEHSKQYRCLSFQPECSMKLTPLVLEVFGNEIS
# Sequence of Retinoic acid receptor RXR-alpha (Homo sapiens) (P19793 whole entry, looked up): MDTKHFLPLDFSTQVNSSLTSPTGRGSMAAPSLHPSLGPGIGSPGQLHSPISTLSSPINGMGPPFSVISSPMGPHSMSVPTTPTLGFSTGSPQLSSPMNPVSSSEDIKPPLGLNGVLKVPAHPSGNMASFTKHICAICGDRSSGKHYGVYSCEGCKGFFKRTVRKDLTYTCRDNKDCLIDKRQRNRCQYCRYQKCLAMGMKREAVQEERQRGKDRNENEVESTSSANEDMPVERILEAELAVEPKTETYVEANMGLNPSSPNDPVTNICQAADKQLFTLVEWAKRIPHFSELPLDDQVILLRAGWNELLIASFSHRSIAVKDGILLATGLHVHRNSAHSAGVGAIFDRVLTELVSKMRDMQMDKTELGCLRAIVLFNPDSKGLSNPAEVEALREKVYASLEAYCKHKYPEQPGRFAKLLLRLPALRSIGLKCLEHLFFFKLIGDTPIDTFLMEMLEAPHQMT
# Sequence of Luciferin 4-monooxygenase (Photinus pyralis) (P08659 whole entry, looked up): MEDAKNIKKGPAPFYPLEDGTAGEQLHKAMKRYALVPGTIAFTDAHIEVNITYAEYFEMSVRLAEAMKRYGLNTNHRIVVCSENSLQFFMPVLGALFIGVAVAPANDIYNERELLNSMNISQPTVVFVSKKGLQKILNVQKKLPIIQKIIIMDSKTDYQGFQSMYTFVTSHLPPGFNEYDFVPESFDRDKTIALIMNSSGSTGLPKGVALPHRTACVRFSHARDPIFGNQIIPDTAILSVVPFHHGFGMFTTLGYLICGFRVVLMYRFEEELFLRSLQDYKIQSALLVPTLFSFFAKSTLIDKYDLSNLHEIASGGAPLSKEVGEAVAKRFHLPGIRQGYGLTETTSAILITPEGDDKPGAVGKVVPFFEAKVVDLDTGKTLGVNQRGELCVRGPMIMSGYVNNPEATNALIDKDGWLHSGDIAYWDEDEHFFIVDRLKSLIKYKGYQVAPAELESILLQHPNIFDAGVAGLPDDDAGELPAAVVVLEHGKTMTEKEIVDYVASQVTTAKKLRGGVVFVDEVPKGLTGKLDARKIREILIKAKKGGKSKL
# Sequence of Thyroid hormone receptor beta (Homo sapiens) (P10828 whole entry, looked up): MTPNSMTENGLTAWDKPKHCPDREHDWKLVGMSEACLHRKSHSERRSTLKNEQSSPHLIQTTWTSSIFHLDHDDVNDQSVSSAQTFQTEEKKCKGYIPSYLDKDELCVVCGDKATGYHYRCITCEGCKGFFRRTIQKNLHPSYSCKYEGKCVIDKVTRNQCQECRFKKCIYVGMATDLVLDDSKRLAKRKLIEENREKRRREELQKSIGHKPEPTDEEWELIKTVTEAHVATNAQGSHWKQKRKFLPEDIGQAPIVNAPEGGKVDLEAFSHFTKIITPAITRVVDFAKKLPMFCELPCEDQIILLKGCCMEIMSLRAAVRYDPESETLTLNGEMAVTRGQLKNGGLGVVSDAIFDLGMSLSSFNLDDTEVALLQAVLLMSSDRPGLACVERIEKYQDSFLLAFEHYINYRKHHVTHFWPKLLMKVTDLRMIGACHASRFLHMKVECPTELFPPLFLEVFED
# Sequence of Voltage-gated inwardly rectifying potassium channel KCNH2 (Homo sapiens) (Q12809 whole entry, looked up): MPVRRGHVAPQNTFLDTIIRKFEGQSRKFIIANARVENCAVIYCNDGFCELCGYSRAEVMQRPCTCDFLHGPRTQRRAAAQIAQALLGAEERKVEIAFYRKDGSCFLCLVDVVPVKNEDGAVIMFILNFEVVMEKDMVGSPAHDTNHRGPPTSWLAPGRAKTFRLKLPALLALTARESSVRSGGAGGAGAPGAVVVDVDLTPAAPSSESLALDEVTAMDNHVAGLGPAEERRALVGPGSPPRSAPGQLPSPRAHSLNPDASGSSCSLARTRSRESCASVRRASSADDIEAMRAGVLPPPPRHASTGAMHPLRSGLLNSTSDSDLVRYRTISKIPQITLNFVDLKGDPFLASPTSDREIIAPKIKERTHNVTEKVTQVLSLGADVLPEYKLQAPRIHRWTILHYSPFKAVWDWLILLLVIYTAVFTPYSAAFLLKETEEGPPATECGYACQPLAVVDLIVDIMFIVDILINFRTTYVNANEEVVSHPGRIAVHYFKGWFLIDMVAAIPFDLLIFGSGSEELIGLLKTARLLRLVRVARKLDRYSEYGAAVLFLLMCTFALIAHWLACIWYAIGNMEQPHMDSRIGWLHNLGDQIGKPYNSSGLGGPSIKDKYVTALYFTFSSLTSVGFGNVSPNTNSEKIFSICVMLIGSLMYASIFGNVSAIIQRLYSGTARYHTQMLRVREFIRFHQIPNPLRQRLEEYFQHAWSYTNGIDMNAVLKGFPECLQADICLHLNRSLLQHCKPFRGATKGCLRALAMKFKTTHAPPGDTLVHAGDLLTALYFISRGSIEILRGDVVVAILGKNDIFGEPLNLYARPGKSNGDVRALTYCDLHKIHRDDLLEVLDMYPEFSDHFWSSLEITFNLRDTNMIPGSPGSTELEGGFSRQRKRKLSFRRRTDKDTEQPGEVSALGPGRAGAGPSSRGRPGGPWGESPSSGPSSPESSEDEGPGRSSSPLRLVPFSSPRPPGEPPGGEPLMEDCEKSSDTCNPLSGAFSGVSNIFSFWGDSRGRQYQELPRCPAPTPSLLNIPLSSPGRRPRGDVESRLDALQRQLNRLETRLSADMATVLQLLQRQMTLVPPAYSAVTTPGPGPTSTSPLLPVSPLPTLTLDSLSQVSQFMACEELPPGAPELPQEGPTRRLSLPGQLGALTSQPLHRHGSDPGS
smiles,measurement,setting,value
CCc1cccc2c3c([nH]c12)[C@@](CC)(CC(=O)O)OCC3,outcome,[1],inactive
same,outcome,[2],inactive
C=C1C[C@]23C[C@@]1(O)CC[C@H]2[C@@]12C=C[C@H](O)[C@@](C)(C(=O)O1)[C@H]2[C@@H]3C(=O)O,outcome,[3],inactive
same,max response,[4],-10.6%
same,outcome,[5],inactive
same,outcome,[6],inactive
same,max response,[7],4.31%
same,max response,[8],6.93% (inactive)
same,activity change % (negative = inhibition),[9],23.9% (inactive)
same,outcome,[10],inactive
O=C(/C=C/C=C/c1ccc2c(c1)OCO2)N1CCCCC1,outcome,[3],inactive
same,outcome,[6],inactive
same,activity change % (negative = inhibition),[9],-4.09% (inactive)
CCC(=O)OCC(=O)[C@@]1(OC(=O)CC)[C@@H](C)C[C@H]2[C@@H]3CCC4=CC(=O)C=C[C@]4(C)[C@@]3(F)[C@@H](O)C[C@@]21C,outcome,[1],inactive
CCOC(=O)C(CCc1ccccc1)NC(C)C(=O)N1Cc2ccccc2CC1C(=O)O (centres undefined),outcome,[1],inactive
same,outcome,[2],inactive
COc1ccc(CCC(=O)c2c(O)cc(O[C@@H]3O[C@H](CO)[C@@H](O)[C@H](O)[C@H]3O[C@@H]3O[C@@H](C)[C@H](O)[C@@H](O)[C@H]3O)cc2O)cc1O,outcome,[3],inactive
same,max response,[4],1.28%
same,outcome,[5],inactive
same,outcome,[6],inactive
same,max response,[7],-15.7%
same,max response,[8],10.3% (inactive)
same,activity change % (negative = inhibition),[9],-11.4% (inactive)
same,outcome,[10],inactive
